ClpP mod: qHTS Assay for Activators of ClpP | Potency, µM (series often up to 57.5 µM) | ATP-dependent Clp protease proteolytic subunit (Bacillus subtilis (strain 168)), P80244 | 1.9% of 340,000 active | purified B. subtilis ClpP, FRET peptide cleavage, 20 min | AID 651965, 2013; active = well fitted falling curve with a large enough effect; inconclusive = small, poorly fitted or top-dose-only effect; inactive = no such curve, though single readings can be large or run the other way; note: the source files actives as falling curves though it sought activators and does not explain the sign; nearly all actives have a fitted effect of over 65% in size
Target sequence (P80244 whole entry, looked up): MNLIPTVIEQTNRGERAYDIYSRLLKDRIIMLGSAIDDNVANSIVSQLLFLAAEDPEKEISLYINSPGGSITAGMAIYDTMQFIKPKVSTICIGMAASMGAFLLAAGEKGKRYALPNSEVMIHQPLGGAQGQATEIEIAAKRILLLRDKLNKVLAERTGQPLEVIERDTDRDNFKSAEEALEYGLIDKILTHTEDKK
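ClpP 10 microg/mL final, pH 8 Tris/KCl buffer with BSA, glycerol, Tween-20; compound pinned in; FRET-FV substrate; RT 20 min; Ex320/Em430; ΔFRET vs ADEP 5.8 microM, DMSO, no enzyme.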
aSyn yeast inh: inhibitors of alpha-synuclein toxicity in yeast; Yeast expressing alpha-synuclein, growth rescue, BacTiter-Glo, 24 h; Potency, µM (doses to about 46.1 µM), usual class: activators; 0.14% of 370,000 active; AID 652106; note: nearly all actives have a fitted effect of over 65% in size
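Readout is rescue of growth in alpha-synuclein-expressing yeast, so inhibitors of toxicity appear as activators. Growth after 24 hr at 30 deg C in galactose medium is quantified by luminescence.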
Abeta rescue: restores growth of yeast expressing A-beta42 peptide; yeast expressing A-beta42, growth rescue, OD600, 48 h; response scale: 0% DMSO, 100% iron-clioquinol control; Potency, µM (top dose mostly 46.1 µM), hits mostly activators; 0.063% of 410,000 active; AID 1347071; note: nearly all actives have a fitted effect of over 55% in size
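Growth rescue measured by 600 nm absorbance after 48 h yeast culture at 30 C with compound. Values normalized between DMSO and an equimolar ferric chloride plus clioquinol control.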
MmCpn inh: blocks the Methanococcus maripaludis chaperonin Mm-Cpn. AID 504842. Potency, µM (highest dose often 76.9 µM), most hits filed as inhibitors. 0.031% of 330,000 active. purified Mm-Cpn ATPase, ADP Transcreener TR-FRET; note: nearly all actives have a fitted effect of over 80% in size
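Quantitative HTS used 25 nM Mm-CPN and 10 uM ATP in magnesium/KCl Tris buffer, pH 7.4, with 1 mM DTT. Hydrolysis ran 30 min at 37°C; ADP was read by HTRF.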
FUS suppressor: FUS proteinopathy suppression in yeast; Potency, µM (highest dose often 76.6 µM), usual class: activators; S. cerevisiae FUS-expressing, growth rescue, OD600, 24 h; AID 1347120; 0.24% of 390,000 active; note: nearly all actives have a fitted effect of over 55% in size
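Restored growth of FUS-toxic S. cerevisiae, read as 600 nm absorbance after 24 h at 30C in galactose medium (starting OD 0.005). Controls CP55940 and DMSO.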
TDP-43 yeast inh: TDP-43 toxicity inhibition in yeast | TDP-43 expressing yeast growth rescue, BacTiter-Glo, 24 h | Potency, µM (titrated, usually from 46.1 µM), hits mostly activators | 1.8% of 410,000 active | AID 652104; note: nearly all actives have a fitted effect of over 50% in size
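Cell-based yeast growth screen: TDP-43 expression induced in galactose, inoculum OD600=0.02 after raffinose pregrowth to mid-log. Read-out BacTiter-Glo luminescence at 24 hr, 30 deg C; inhibition of toxicity seen as signal increase.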
Numbers stand for hits; n = inactive; u = inconclusive; x = no result shown; [ ] = dose if it differs, or a comment. This is a sample that favours compounds with a hit; in the whole collection about 3.6% have one here. Unless noted, calls come from the whole dose curve; as a rule, active = well fitted curve in the direction sought with a large enough effect; inconclusive = small, poorly fitted or top-dose-only effect, or another doubt; inactive = no such curve, though single readings can be large; an effect the other way counts as inactive or inconclusive.

SMILES | ClpP mod | aSyn yeast inh | Abeta rescue | MmCpn inh | FUS suppressor | TDP-43 yeast inh
CCOc1ccc(CCNC(=O)CCCc2nnc3n(CC(C)C)c(=O)c4sccc4n23)cc1 | n | x | n | x | n | n
Cc1cccc(Cn2c(=O)n(CCc3ccccc3)c(=O)c3sc4ccccc4c32)c1 | n | x | n | x | n | n
C=CCn1c(-c2cccs2)nc2ccccc21 | 2.8µM | n | n | n | n | n
CC(C)[C@H](NS(=O)(=O)c1ccccc1)C(=O)OCc1cc([N+](=O)[O-])cc2c1OCOC2 | n | n | n | x | n | n
O=C(O)c1ccc(OS(=O)(=O)c2ccc(Cl)s2)cc1 | n | n | n | n | n | 14µM
COc1cccc(Oc2nnnn2-c2ccccc2)c1 | n | x | n | n | n | 13µM
CCc1ccc(OCc2cc(=O)n3cc(C)sc3n2)cc1 | n | x | n | x | n | n
CCOC(=O)C1CCCN(S(=O)(=O)c2cc(-c3cc(C)no3)ccc2C)C1 (centres undefined) | n | x | n | x | u | 35µM
O=S1(=O)N(Cc2ccccc2F)CCCN1Cc1c(F)cccc1Cl | 32µM | n | n | n | n | n
CCC[C@H]1NC(=O)[C@H](C)N(C)C(=O)C(C)(C)C(=O)C(C)NC(=O)[C@H](Cc2ccc(OC)cc2)N(C)C(=O)[C@H](C(C)C)N(C)C(=O)CNC(=O)[C@H](CC(C)C)N(C)C(=O)CNC(=O)[C@H]([C@@H](C)CC)OC(=O)[C@H]1C (some centres undefined) | n | n | n | n | u | 35µM
CCC(=O)N1CCc2cc(Br)c(S(=O)(=O)N3CCCC(C(=O)NC(C)(C)C)C3)cc21 (centres undefined) | x | x | x | x | n | x
CCCCn1cc2c(c1-c1ccccc1Br)c(=O)n(C)c(=O)n2C | n | x | n | x | n | n
Cc1ccc(NC(=O)C(=O)NNC(=O)c2cccs2)cc1 | n | n | n | n | n | n
CC(C)CC(=O)Nc1ncc([N+](=O)[O-])s1 | x | u | n | n | n | n
C[C@@H](NC(=O)c1nc[nH]c1C(=O)N[C@@H](CCCCNC(=O)OC(C)(C)C)C(=O)OC(C)(C)C)c1ccccc1 | n | n | n | x | 20µM | n
COc1cnn(-c2ccc(C)cc2)c(=O)c1Br | x | n | n | n | n | u
c1csc(-c2cnc3ccccc3n2)c1 | 6.3µM | n | n | n | n | u
CCc1nnc(NC(=O)c2ccc3ccccc3n2)s1 | n | n | n | n | n | 32µM
COc1ccc2c(c1)c1c(c(=O)n(-c3ccc(C)cc3)c(=O)n1CC(=O)NCc1ccc(C)cc1)n2C | u | x | n | x | n | n
CCc1ccccc1N1C(=O)N(Cc2cccc(Cl)c2)c2ccccc2S1(=O)=O | n | x | n | x | u | n
O=C(O)c1cnn(-c2nc(-c3cccc(F)c3)cs2)c1C(F)(F)F | x | n | n | n | n | n
Cc1ccsc1/C=C/C1=Cc2c(sc(NC(=O)CSc3n[nH]c(N)n3)c2C#N)C(C)(C)C1 | n | n | n | n | 25µM | n
Cc1ccc(N=c2oc3cc(O)ccc3cc2C(N)=O)cc1 | 25.1µM | n | n | n | n | u
COCCN1C(=O)C(=O)/C(=C(/O)c2ccc(S(=O)(=O)N3CCOCC3)cc2)C1c1cccc(O)c1 (centres undefined) | n | n | n | n | n | n
Cc1cc(Nc2cccc(Cl)c2)nc2ccc(NC(=O)c3cccnc3)cc12 | n | x | n | x | n | n
SMILES | ClpP mod | aSyn yeast inh | Abeta rescue | MmCpn inh | FUS suppressor | TDP-43 yeast inh
Cc1ccc(C(=O)NC2CCCc3ccccc32)cc1[N+](=O)[O-] (centres undefined) | n | n | n | n | n | 10µM
Cc1cccc(C(C)Nc2ccc([N+](=O)[O-])cn2)c1 (centres undefined) | n | n | n | n | n | 18µM
CCCCN1C(C(=O)c2ccccc2)=C(OC(C)=O)c2ccccc2S1(=O)=O | n | x | n | x | n | n
COC1=Cc2c(ccc3ccc(=O)oc23)OC1(C)C | n | x | n | n | n | 13µM
O=C(NNC(=O)c1ccccc1Cl)c1cc2cc(OC(F)(F)F)ccc2[nH]1 | 16µM | n | n | n | n | n
Cc1ccc(S(=O)(=O)NC2c3cccc4cccc(c34)C2Sc2ncccn2)cc1 (centres undefined) | n | n | n | n | x | 16µM
COc1ccc(CC(=O)O/N=C(\N)c2ccc(C)cc2)cc1 | n | n | n | n | n | 7.94µM
COc1ccc(Oc2cnn(-c3ccccc3)c(=O)c2Br)cc1 | n | n | n | u | n | 13µM
CCOc1ccc(-n2c(SCC(=O)Nc3cccc4ccccc34)nnc2-c2ccncc2)cc1 | x | x | x | x | n | x
CCC(Sc1nc2ccccc2c2nc(CCc3c(C)n[nH]c3C)nn12)C(=O)Nc1ccc(F)cc1 (centres undefined) | n | x | n | x | n | n
COc1ccc(CC(=O)Nc2c(C(=O)N3CCN(c4ccccc4F)CC3)oc3ccccc23)cc1OC | n | x | n | x | n | n
O=C(CSCc1ccc(Cl)c(Cl)c1)Nc1c[nH]c(=O)[nH]c1=O | 13µM | n | n | n | n | n
CCOc1cc(N2CCOCC2)c(OCC)cc1NC(=O)COC(=O)CCOc1ccc(C(C)(C)C)cc1 | n | n | n | n | n | 22µM
N#Cc1c(NCCO)nc(NCc2ccccc2)c2c1CCN(Cc1ccccc1)C2 | 10µM | n | n | n | n | n
Cc1ccc2c(c1)-c1c(cnn1CC(=O)NCCc1cccc(F)c1)CO2 | x | x | x | x | n | x
COc1cc(CN(C(=O)COc2ccc(C)c(C)c2)c2ccccn2)cc(OC)c1OC | n | x | n | x | n | n
CC(=O)c1c(N2CCOCC2)nc2ccc(Br)cc2c1-c1ccccc1 | x | n | n | n | n | 14µM
CCCCN(CCCC)S(=O)(=O)c1ccc(NC(=O)c2cccs2)cc1 | u | n | n | n | 2µM | n
CCCC(=O)Oc1ccc2[nH]c(C(=O)c3cc4ccccc4[nH]3)cc2c1 | n | n | x | x | x | x
Cc1ccc(CNc2cc(C(=O)O)ccc2C)s1 | x | n | n | n | n | u
CCN(CC)C(=O)Cn1cc(S(=O)(=O)CC(=O)Nc2ccccc2C)c2ccccc21 | 28µM | n | n | x | n | n
Cc1ccc(-n2c(=O)c3c4c(sc3n(Cc3cc(=O)n5cc(Cl)ccc5n3)c2=O)CCC4)cc1C | n | x | n | x | n | n
COc1ccccc1CNC(=O)c1ccccc1NS(C)(=O)=O | 28µM | n | n | n | n | n
CCN1CCc2c(C#N)c(N3CCOCC3)nc(NCCO)c2C1 | 8.91µM | n | n | n | n | n
Cc1ccc(CN(C(=O)N2CCN(C)CC2)S(=O)(=O)c2ccc(C)cc2)cc1 | n | n | n | n | n | n
Clc1nc(NCC2CCCO2)c2[nH]cnc2n1 (centres undefined) | n | n | x | x | x | x
Cc1ccc(CS(=O)(=O)c2ncc(Cl)c(C(=O)Nc3nnc(C(C)C)s3)n2)cc1 | n | n | n | n | n | 14µM
CC(C)Sc1nc2sc3c(c2c2nnc(SCC(=O)NCc4ccco4)n12)CCCC3 | 32µM | n | n | n | n | n
